Some test systems named below: HCT-15 colon; HT29 colon; SNB-75 CNS; SNB-19 CNS; PC-3 prostate; SK-MEL-5 melanoma; UACC-62 melanoma; LOX IMVI melanoma; SK-MEL-28 melanoma; SK-MEL-2 melanoma; UO-31 renal; TK-10 renal; ACHN renal; CAKI-1 renal; A498 renal; CCRF-CEM leukemia; MOLT-4 leukemia; SN12C renal; EKVX NSCLC.
What all share (experiment): NCI-60 one-dose screen, 48 h (100 = growth as untreated, 0 = no growth, -100 = all killed)
What all share (conditions): 10 µM unless noted

About 83,000 compounds went through this panel and 20% of them were active in at least one assay; those are over-represented in the sample as a whole.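 Cells were grown in 96-well plates and exposed to the test compound at a single concentration for 48 hours; results are reported as percent growth, with values below 10 considered active.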 A number with no mark means an inactive call. Activity calls are given as the source filed them.

Consider `COc1ccc(-n2ncc3c4nc(OC)c(S(=O)(=O)c5ccccc5)cc4ccc32)cc1`, for which the growth was 77.6% in the test on HCT-15 colon; 70.3% with HT29 colon; 6.98% (active) with SNB-75 CNS; 64.9% in the test with SNB-19 CNS; 79.4% in the test with PC-3 prostate; 90.4% in the test on SK-MEL-5 melanoma. The growth in the test on UACC-62 melanoma was 59.9%; with LOX IMVI melanoma it was 86.1%; in the test on SK-MEL-28 melanoma it was 71.6%; in the test on SK-MEL-2 melanoma, 65.9%; in the test with UO-31 renal it was 76.4%; with TK-10 renal, 88.2%. Besides, the growth with ACHN renal was 44.2%; with CAKI-1 renal, 88.7%; with A498 renal it was 43.3%; with CCRF-CEM leukemia, 103%; in the test with MOLT-4 leukemia, 98.4%.
Consider `CCN(C(=O)c1ccc2c3c(cccc13)C=C2)c1ccccc1`, for which the growth with HCT-15 colon is 88.7%; with HT29 colon, 88.8%; in the test on SNB-75 CNS it was 88.9%; in the test with SNB-19 CNS it was 93.7%; with PC-3 prostate, 83.7%; with SK-MEL-5 melanoma it was 93.9%. In addition, the growth in the test on UACC-62 melanoma is 80.3%; with LOX IMVI melanoma, 108%; with SK-MEL-28 melanoma, 108%; with SK-MEL-2 melanoma it was 84.9%; in the test with SN12C renal, 94.7%; with UO-31 renal it was 82.9%. Also, the growth was 110% with TK-10 renal; 100% in the test with ACHN renal; 88.7% in the test on CAKI-1 renal; 90.2% with A498 renal; 104% with CCRF-CEM leukemia; 88.6% in the test on MOLT-4 leukemia.
As to `COc1ccc(OC)c2ncccc12`, the growth was 96.3% with HCT-15 colon; 97.4% in the test with HT29 colon; 88.6% in the test with SNB-75 CNS; 110% in the test with SNB-19 CNS; 92% in the test with PC-3 prostate; 102% with SK-MEL-5 melanoma. Besides, the growth in the test on UACC-62 melanoma was 114%; with LOX IMVI melanoma it was 95.6%; in the test on SK-MEL-28 melanoma it was 117%; in the test with SN12C renal, 101%; with UO-31 renal, 64.4%; in the test with TK-10 renal, 108%. For the same molecule, the growth was 94.7% in the test on ACHN renal, 95.7% in the test with CAKI-1 renal, 101% with A498 renal and 93.1% in the test on MOLT-4 leukemia.
For the molecule `CCCC1=NNC(=O)C1`, the growth was 103% with HCT-15 colon; 103% with HT29 colon; 93.8% in the test on SNB-75 CNS; 103% in the test with SNB-19 CNS; 91.1% in the test on PC-3 prostate; 104% in the test on SK-MEL-5 melanoma. Moreover, the growth with UACC-62 melanoma is 114%; with LOX IMVI melanoma, 108%; in the test on SK-MEL-28 melanoma, 104%; in the test on SK-MEL-2 melanoma, 106%; with SN12C renal it was 101%; in the test on UO-31 renal it was 82.8%. Besides, the growth in the test with TK-10 renal was 97.2%; with ACHN renal, 103%; in the test with CAKI-1 renal it was 94.8%; with A498 renal, 109%; with MOLT-4 leukemia, 97.2%.
`O=C(Nc1ccc(Cl)c(Cl)c1)OCn1ncc2ccc([N+](=O)[O-])cc21`: the growth with HCT-15 colon was 84.9%; with HT29 colon, 103%; in the test with SNB-75 CNS, 67.8%; with SNB-19 CNS, 92.9%; in the test on PC-3 prostate it was 70.9%; in the test on SK-MEL-5 melanoma, 95.7%. The growth with UACC-62 melanoma was 73.6%; in the test with LOX IMVI melanoma it was 78.8%; with SK-MEL-28 melanoma, 108%; with SK-MEL-2 melanoma it was 85%; with SN12C renal, 95.1%; with UO-31 renal, 45.9%. Moreover, the growth in the test with TK-10 renal is 92.9%; in the test with ACHN renal it was 83.5%; in the test on CAKI-1 renal it was 73%; with A498 renal, 60.1%; in the test with MOLT-4 leukemia, 70.6%.
Take `COc1ccc(-n2ncc3c2ccc2cc(S(=O)(=O)c4ccccc4)c(=O)n(C)c23)cc1`: the growth in the test with HCT-15 colon was 92%; in the test on HT29 colon, 81.2%; with SNB-75 CNS it was 49.6%; in the test with SNB-19 CNS, 92.7%; with PC-3 prostate, 86.7%; in the test with SK-MEL-5 melanoma, 95.9%. Moreover, the growth in the test on UACC-62 melanoma is 87.8%; with LOX IMVI melanoma it was 86%; in the test on SK-MEL-28 melanoma it was 91.2%; with SK-MEL-2 melanoma, 96.3%; in the test on SN12C renal it was 101%; in the test with UO-31 renal it was 94.4%. For the same molecule, the growth with TK-10 renal was 86.3%; in the test with ACHN renal it was 75.4%; in the test on CAKI-1 renal, 89.3%; with A498 renal, 70.5%; in the test on CCRF-CEM leukemia, 96.6%; in the test on MOLT-4 leukemia it was 103%.
Turning to `CCCCC(CCCC)(S(=O)(=O)CC)S(=O)(=O)CC`, the growth in the test on HCT-15 colon is 97.7%; in the test on HT29 colon, 105%; in the test on SNB-75 CNS it was 98.4%; in the test with SNB-19 CNS, 105%; in the test with PC-3 prostate, 91.6%; in the test with SK-MEL-5 melanoma, 98%. Moreover, the growth in the test with UACC-62 melanoma was 106%; with LOX IMVI melanoma, 102%; in the test with SK-MEL-28 melanoma, 115%; in the test with SK-MEL-2 melanoma, 108%; with SN12C renal it was 102%; in the test on UO-31 renal, 84.6%. The growth in the test on ACHN renal is 105%; in the test on CAKI-1 renal, 93.6%; in the test with A498 renal, 88.7%; in the test with CCRF-CEM leukemia, 91.5%; in the test with MOLT-4 leukemia, 93.6%.
As to `O=C(O)C[C@H](O)C[C@H](O)/C=C/c1c(C2CC2)nc2ccccc2c1-c1ccc(F)cc1`, the growth is 46.5% with HCT-15 colon; 107% with HT29 colon; 103% in the test with SNB-75 CNS; 74.9% in the test on SNB-19 CNS; 26.9% with PC-3 prostate; 67.6% in the test with SK-MEL-5 melanoma. The growth in the test on UACC-62 melanoma was 19.5%; with LOX IMVI melanoma, 34.5%; in the test with SK-MEL-28 melanoma, 113%; with EKVX NSCLC, 93.6%; in the test with SN12C renal it was 30.3%; in the test with UO-31 renal, 73.3%. Also, the growth in the test with TK-10 renal was 111%; in the test on ACHN renal, 39.7%; in the test with CAKI-1 renal, 26.1%; in the test on A498 renal it was -28.9% (active); in the test on MOLT-4 leukemia, 110%.
`CCCOC(=O)c1ccc2c(c1)[N+](=O)C(C(=O)c1ccccc1)=C(C(F)(F)F)[N+]2=O`: the growth with HCT-15 colon is -65.7% (active); in the test on HT29 colon it was -92.1% (active); in the test on SNB-75 CNS it was -98.5% (active); in the test on SNB-19 CNS, -88.9% (active); with PC-3 prostate, -91.5% (active); in the test on UACC-62 melanoma, -92.4% (active). Further, the growth in the test with LOX IMVI melanoma was -74.7% (active); in the test with SK-MEL-28 melanoma it was -96.8% (active); with SK-MEL-2 melanoma, -87.6% (active); with SN12C renal, -92.3% (active); with UO-31 renal it was -89% (active); with TK-10 renal, -99.1% (active). For the same molecule, the growth in the test on ACHN renal is -91.8% (active); in the test with CAKI-1 renal it was -92.5% (active); in the test with A498 renal, -90.9% (active); in the test with CCRF-CEM leukemia it was -64.4% (active); with MOLT-4 leukemia, -63.3% (active).

These data come from PubChem BioAssay (NCI).
